# Laboratory results from publication PMC12215968.
# Columns and labels:
# [1] = biological target: Eukaryotic translation initiation factor 3 subunit C (UniProt Q99613); assay: cross-linking mass spectrometry
# [2] = biological target: Peptidyl-prolyl cis-trans isomerase A (UniProt P62937); assay: cross-linking mass spectrometry
# [3] = biological target: Thymosin beta-4 (UniProt P62328); assay: cross-linking mass spectrometry
# [4] = biological target: 26S proteasome non-ATPase regulatory subunit 2 (UniProt Q13200); assay: cross-link between two proteins; cross-linking mass spectrometry
# [5] = biological target: Adenylyl cyclase-associated protein 1 (UniProt Q01518); assay: as above
# [6] = biological target: Elongation factor 1-alpha 2 (UniProt Q05639); assay: as above
# [7] = biological target: Heat shock protein HSP 90-beta (UniProt P08238); assay: as above
# [8] = biological target: Putative heat shock protein HSP 90-beta-3 (UniProt Q58FF7); assay: as above
# [9] = biological target: Histone H1.2 (UniProt P16403); assay: as above
# [10] = biological target: Histone H2B type F-S (UniProt P57053); assay: as above
# [11] = biological target: T1, Junctophilin-2 (UniProt Q9BR39); assay: as above
# T1 sequence: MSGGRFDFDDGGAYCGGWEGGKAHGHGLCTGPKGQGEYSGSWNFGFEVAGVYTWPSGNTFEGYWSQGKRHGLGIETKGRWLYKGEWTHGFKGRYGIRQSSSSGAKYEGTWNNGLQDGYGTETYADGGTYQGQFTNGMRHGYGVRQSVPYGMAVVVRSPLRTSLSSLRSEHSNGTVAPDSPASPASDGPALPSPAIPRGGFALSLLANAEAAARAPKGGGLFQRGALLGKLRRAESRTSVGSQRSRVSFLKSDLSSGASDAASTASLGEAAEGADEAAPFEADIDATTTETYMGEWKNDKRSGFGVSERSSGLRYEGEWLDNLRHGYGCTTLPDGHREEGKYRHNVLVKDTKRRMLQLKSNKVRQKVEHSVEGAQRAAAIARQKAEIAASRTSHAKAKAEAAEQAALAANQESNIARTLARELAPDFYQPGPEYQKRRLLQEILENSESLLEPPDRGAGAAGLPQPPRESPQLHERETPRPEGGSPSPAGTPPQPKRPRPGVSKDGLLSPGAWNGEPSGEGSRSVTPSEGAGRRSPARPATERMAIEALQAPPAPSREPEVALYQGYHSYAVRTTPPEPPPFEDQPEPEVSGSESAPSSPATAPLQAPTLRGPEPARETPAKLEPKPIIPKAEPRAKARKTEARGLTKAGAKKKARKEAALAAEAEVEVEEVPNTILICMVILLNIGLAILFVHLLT
# [12] = biological target: Large ribosomal subunit protein eL24 (UniProt P83731); assay: as above
# [13] = biological target: Ribosomal protein eL42-like (UniProt Q969Q0); assay: as above
# [14] = biological target: Thymosin beta-10 (UniProt P63313); assay: as above
# [15] = biological target: Ubiquitin-conjugating enzyme E2 L3 (UniProt P68036); assay: as above
# [16] = biological target: Ubiquitin-like FUBI-ribosomal protein eS30 fusion protein (UniProt P62861); assay: as above
# [17] = biological target: Ubiquitin-ribosomal protein eS31 fusion protein (UniProt P62979); assay: as above
substance,measurement,setting,value
"Small ribosomal subunit protein uS15, P62277",listed as a hit,[1],yes
"Actin, cytoplasmic 1, P60709",listed as a hit,[2],yes
same,listed as a hit,[3],yes
"26S proteasome regulatory subunit 8, P62195",listed as a hit,[4],yes
"Actin, alpha cardiac muscle 1, P68032",listed as a hit,[5],yes
"Large ribosomal subunit protein uL13, P40429",listed as a hit,[6],yes
O60361,listed as a hit,[7],yes
same,listed as a hit,[8],yes
"Non-histone chromosomal protein HMG-17, P05204",listed as a hit,[9],yes
"Histone H2A type 1, P0C0S8",listed as a hit,[10],yes
"Histone H2B type 1-C/E/F/G/I, P62807",listed as a hit,[11],yes
"Large ribosomal subunit protein eL8, P62424",listed as a hit,[12],yes
"Large ribosomal subunit protein uL1, P62906",listed as a hit,[13],yes
"Actin, cytoplasmic 2, P63261",listed as a hit,[14],yes
"Ubiquitin-ribosomal protein eS31 fusion protein, P62979",listed as a hit,[15],yes
"Elongation factor 2, P13639",listed as a hit,[16],yes
"Histone H2A type 1-D, P20671",listed as a hit,[17],yes
"Histone H2A type 1-B/E, P04908",listed as a hit,[17],yes
